Columns and labels:
Experiment in all cases: log2 ratio of Biotin-Ahx-Ub-VS probe labelling (fragment/DMSO); higher = less target engagement (more negative = stronger competition), active = hit call of the paper (q ≤ 0.05, log2 ratio ≤ -1)
Conditions in all cases: compound concentration: 200 uM; treatment time: 3 h
USP34 = USP34 (UniProt Q70CQ2)
Method in brief: (§1)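 Labelling with Biotin-Ahx-Ub-VS (0.5 µM final, 1 h) followed a 3 h triplicate treatment of HEK293T lysate (495 µg per sample, Tris/CHAPS/IGEPAL buffer with protease inhibitors) with fragment at 200 µM or vehicle. Labelled DUBs were NeutrAvidin-enriched, digested with LysC and trypsin, and run by diaPASEF LC-MS/MS. The values, average log2 fragment/vehicle ratios by unpaired t-test, come from global-median-normalised Spectronaut label-free quantities. Proteins with ≥2 unique peptides were used.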

USP36 = target: T1, USP36 (UniProt Q9P275)
T1 sequence (whole entry): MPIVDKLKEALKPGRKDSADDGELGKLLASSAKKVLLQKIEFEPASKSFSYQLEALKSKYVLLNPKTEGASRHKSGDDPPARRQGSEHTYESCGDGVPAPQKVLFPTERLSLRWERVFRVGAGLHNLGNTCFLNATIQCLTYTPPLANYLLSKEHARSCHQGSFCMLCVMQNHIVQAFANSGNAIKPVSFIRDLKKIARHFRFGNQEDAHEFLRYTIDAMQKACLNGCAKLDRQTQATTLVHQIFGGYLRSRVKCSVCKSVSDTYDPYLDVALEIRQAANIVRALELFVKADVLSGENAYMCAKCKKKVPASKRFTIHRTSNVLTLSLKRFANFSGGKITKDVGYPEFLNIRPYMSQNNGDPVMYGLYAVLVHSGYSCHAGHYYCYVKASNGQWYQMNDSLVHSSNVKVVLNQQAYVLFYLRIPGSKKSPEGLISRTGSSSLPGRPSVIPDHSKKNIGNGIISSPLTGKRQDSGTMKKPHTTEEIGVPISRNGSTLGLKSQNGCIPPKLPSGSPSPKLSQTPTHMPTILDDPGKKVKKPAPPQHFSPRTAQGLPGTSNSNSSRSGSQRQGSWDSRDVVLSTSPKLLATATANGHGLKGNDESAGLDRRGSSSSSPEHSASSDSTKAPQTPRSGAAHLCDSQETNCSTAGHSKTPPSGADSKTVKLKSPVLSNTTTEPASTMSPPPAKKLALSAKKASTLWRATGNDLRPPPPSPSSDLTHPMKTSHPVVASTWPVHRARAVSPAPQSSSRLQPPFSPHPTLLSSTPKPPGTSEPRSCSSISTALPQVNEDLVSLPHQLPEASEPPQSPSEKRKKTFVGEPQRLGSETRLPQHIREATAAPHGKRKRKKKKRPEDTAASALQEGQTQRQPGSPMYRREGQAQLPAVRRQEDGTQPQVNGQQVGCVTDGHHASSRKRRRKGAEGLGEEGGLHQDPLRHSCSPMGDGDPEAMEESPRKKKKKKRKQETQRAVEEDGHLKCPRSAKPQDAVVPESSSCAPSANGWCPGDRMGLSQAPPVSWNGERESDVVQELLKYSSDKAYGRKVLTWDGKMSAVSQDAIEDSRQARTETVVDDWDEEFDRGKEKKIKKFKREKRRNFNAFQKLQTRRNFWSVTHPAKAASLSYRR
Method in brief: as §1

USP38 = target: T2, USP38 (UniProt Q8NB14)
T2 sequence (whole entry): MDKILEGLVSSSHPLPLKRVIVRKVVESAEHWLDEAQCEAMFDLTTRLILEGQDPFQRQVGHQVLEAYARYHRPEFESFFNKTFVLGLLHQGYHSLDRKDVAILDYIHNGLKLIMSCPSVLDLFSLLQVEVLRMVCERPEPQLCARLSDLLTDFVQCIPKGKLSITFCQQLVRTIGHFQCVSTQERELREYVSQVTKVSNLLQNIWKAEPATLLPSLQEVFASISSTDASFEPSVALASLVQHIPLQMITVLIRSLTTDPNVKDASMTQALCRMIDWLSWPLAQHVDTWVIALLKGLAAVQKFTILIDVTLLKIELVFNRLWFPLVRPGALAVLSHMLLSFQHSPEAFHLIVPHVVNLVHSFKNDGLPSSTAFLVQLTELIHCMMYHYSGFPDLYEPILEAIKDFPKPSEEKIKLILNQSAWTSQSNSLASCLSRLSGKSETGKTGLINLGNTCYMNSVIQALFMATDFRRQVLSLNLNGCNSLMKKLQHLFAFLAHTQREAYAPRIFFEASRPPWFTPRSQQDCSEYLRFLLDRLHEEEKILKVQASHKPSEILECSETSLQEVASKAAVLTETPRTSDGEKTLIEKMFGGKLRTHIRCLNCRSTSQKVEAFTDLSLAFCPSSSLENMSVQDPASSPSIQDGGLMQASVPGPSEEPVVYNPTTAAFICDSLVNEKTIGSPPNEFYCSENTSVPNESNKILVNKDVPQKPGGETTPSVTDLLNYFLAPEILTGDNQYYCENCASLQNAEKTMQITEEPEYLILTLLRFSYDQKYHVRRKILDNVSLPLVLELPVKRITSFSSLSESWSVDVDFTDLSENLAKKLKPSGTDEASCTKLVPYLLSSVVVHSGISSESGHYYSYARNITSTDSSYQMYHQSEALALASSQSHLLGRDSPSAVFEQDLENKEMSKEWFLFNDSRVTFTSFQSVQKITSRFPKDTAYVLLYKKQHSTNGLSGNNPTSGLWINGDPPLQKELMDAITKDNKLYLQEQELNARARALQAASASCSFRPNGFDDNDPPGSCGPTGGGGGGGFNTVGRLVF
Method in brief: as §1

USP39 = target: T3, USP39 (UniProt Q53GS9)
T3 sequence (whole entry): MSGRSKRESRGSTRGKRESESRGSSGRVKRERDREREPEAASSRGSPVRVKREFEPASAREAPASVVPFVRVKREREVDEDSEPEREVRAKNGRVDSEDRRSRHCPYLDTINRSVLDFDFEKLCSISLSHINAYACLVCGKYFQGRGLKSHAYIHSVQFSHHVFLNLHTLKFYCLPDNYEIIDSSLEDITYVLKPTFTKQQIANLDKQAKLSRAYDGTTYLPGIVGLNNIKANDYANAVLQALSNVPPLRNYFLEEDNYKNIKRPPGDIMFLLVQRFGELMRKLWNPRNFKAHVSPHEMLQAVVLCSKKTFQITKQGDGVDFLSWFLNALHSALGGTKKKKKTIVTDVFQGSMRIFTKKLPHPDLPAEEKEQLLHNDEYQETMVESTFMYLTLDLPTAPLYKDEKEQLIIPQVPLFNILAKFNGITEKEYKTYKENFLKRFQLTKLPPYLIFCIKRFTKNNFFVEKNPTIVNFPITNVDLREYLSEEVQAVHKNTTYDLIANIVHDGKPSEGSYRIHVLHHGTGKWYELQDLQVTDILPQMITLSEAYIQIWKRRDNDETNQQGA
Method in brief: as §1

USP4 = target: T4, USP4 (UniProt Q13107)
T4 sequence (whole entry): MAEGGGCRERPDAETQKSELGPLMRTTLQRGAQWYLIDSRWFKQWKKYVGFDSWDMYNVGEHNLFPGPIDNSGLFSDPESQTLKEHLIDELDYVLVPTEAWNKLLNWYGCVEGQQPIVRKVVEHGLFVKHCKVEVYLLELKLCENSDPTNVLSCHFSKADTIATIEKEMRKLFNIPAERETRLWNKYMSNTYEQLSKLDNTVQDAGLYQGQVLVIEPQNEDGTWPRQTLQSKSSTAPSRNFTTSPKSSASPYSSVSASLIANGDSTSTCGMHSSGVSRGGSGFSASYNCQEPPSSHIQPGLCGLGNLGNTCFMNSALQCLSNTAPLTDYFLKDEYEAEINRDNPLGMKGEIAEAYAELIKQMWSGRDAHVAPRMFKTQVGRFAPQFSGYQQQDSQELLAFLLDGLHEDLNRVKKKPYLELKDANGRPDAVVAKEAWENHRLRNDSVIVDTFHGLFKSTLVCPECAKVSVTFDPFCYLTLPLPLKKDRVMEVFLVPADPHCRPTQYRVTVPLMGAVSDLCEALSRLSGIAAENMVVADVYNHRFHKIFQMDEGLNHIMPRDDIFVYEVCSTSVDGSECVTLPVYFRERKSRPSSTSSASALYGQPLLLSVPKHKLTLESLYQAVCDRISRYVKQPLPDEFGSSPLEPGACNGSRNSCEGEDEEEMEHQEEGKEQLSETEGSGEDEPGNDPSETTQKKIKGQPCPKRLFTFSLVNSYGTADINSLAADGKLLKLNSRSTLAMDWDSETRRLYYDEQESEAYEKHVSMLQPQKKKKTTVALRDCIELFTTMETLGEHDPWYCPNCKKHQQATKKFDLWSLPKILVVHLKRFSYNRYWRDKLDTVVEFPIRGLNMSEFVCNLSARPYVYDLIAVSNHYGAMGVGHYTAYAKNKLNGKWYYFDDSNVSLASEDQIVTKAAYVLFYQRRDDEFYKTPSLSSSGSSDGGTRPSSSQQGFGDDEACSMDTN
Method in brief: as §1

Measured: log2 ratio of Biotin-Ahx-Ub-VS probe labelling

Chain of USP34 (Q70CQ2 whole entry, the tested form may be a part): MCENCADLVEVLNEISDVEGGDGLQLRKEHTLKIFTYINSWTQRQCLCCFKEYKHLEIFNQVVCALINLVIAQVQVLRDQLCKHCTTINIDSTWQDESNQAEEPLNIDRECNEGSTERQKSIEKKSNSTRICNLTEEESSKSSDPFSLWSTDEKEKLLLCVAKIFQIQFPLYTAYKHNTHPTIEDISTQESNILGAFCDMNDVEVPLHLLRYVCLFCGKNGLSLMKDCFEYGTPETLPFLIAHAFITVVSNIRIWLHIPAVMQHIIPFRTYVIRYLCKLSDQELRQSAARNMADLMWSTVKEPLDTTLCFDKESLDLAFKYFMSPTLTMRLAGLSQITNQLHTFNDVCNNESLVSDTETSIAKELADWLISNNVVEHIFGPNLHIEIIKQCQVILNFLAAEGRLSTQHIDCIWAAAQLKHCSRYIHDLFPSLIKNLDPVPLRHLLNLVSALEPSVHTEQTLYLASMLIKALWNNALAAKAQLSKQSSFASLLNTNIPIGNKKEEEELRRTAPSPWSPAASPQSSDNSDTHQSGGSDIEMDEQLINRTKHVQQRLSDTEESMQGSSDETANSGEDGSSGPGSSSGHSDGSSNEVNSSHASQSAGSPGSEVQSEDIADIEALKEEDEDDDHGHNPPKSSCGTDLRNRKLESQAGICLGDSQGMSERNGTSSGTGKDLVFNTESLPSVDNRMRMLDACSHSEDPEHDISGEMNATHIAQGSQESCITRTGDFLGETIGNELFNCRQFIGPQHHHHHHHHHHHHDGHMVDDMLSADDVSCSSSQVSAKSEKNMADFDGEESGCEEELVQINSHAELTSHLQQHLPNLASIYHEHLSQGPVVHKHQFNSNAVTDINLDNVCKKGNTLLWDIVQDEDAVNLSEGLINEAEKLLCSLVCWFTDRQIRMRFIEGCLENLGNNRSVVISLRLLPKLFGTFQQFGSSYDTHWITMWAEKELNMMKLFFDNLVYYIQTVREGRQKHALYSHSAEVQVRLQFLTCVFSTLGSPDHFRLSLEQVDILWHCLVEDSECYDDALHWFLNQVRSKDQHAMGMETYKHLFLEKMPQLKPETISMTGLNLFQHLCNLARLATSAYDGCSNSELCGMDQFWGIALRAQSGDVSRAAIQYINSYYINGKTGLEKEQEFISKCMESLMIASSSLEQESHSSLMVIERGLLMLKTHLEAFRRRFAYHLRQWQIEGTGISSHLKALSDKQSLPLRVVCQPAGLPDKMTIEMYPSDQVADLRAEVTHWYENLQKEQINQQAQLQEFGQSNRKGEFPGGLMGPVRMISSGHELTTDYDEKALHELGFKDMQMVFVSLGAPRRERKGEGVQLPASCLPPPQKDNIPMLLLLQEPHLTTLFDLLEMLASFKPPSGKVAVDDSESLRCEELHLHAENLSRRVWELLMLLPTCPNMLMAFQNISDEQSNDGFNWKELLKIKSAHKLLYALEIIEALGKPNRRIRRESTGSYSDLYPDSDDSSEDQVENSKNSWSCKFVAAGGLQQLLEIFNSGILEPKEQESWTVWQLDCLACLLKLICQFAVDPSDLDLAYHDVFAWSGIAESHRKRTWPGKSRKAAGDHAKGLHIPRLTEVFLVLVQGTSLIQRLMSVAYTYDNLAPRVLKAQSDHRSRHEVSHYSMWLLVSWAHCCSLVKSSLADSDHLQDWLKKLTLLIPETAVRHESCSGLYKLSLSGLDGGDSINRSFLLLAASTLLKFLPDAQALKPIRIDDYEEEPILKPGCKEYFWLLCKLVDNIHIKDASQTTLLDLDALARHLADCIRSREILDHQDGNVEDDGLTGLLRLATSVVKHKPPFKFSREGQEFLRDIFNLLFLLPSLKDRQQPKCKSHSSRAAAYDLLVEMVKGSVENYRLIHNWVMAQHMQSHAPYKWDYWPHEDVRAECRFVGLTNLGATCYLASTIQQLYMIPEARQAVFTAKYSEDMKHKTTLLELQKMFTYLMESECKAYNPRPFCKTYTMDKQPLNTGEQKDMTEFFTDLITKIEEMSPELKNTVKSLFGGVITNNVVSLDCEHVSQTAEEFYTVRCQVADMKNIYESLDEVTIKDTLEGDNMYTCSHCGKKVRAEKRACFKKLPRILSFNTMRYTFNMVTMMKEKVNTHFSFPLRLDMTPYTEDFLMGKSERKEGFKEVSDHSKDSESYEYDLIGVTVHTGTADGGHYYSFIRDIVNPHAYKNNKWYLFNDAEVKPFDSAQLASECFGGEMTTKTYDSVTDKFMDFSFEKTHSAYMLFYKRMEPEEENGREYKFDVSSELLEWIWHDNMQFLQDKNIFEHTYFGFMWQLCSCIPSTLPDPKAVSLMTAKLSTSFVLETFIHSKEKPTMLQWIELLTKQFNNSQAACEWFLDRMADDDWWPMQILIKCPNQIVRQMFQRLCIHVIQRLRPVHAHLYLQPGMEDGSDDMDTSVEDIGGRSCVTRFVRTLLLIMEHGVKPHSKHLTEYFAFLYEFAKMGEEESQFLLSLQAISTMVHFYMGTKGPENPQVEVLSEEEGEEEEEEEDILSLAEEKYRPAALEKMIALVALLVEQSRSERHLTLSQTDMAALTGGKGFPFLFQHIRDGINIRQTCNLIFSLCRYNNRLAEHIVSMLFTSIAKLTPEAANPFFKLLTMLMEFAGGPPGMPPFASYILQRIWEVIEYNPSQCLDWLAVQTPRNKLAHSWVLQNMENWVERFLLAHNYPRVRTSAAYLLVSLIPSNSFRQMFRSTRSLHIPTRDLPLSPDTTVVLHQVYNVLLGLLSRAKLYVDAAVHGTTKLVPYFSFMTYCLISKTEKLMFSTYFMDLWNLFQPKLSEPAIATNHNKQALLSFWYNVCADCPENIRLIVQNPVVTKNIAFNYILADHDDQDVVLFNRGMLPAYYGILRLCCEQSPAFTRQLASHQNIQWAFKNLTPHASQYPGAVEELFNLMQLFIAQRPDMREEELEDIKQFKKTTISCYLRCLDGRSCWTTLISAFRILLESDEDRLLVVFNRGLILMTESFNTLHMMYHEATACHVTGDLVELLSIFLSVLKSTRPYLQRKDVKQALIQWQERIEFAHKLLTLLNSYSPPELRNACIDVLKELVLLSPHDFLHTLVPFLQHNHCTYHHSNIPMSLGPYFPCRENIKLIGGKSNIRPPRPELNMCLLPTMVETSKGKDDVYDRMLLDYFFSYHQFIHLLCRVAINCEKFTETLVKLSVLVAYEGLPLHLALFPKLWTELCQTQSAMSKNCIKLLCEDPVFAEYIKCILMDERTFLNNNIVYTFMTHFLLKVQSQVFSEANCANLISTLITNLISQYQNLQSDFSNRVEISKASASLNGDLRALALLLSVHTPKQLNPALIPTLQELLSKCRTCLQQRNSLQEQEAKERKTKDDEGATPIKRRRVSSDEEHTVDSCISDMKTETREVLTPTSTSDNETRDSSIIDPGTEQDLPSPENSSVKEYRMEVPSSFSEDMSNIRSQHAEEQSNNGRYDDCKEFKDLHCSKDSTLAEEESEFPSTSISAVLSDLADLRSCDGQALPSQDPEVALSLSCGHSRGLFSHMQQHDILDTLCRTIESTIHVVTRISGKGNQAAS

Cc1ccccc1C1(CNC(=O)CCl)CCOCC1
inactive: USP34 0.051 | USP36 0.0925 | USP38 -0.0365 | USP39 -0.165 | USP4 -0.221
